The source made the active and inactive calls. Calls follow the shape of the dose curve; as a rule, active = well fitted activation curve with a large enough effect in the repeat runs; inconclusive = weak or mixed curves; inactive = flat fitted curve, though single readings scatter.

The nature of the assay: Caspase-3/7 induction in CHO-K1 cells by small molecules, qHTS assay (AID 1346980). Also: nearly all actives have a fitted effect of over 15% in size. Conditions: CHO-K1 caspase-3/7 induction, Caspase-Glo luminescence, 17 h; series mostly up to 92.4 µM. The source says:
National Center for Advancing Translational Sciences [NCATS]
NIH Chemical Genomics Center [NCGC]
U.S. Environmental Protection Agency [EPA]
National Institutes of Environmental Health Sciences [NIEHS]
National Toxicology Program [NTP]
Apoptosis is a process of programmed cell death and plays a central role in the development of multicellular organisms. It is a highly regulated process and induces cell death by activating caspases, which are the members of cysteine aspartic acid-specific protease (caspase) family. Caspases involved in apoptosis are classified by their mechanism of action as initiator caspases (caspase-2, -8, -9 and -10) and executioner caspases (caspase-3, -6, and -7). Inhibition of apoptosis results in number of cancers, autoimmune diseases, inflammatory diseases and viral infection. To identify small molecule compounds that induce apoptosis, a homogeneous, luminescent Caspase-Glo 3/7 assay was used. Wild type CHO-K1 cells were used to screen Tox21 libraries for identifying caspase-3/7 activity inducers.
CHO-K1 cells were dispensed at 1,500 per well in 5uL of culture medium into white solid bottom 1536-well plates (Corning Life Sciences, Corning, NY) using a Multidrop Combi (Thermo Scientific, Waltham, MA) dispenser. The assay plates were incubated at 37 C and 5% CO2 for 5hr, and then 23nL of compounds dissolved in DMSO and positive control were transferred using a Pintool station (Wako, San Diego, CA). The assay plates were incubated at 37C and 5% CO2 for 17hr. For caspase-3/7 activity read, 4uL of Caspase-Glo 3/7 reagent (Promega Corporation, Madison, WI) was added to each well of the assay plates using Flying Reagent Dispenser (FRD, Aurora Discovery, San Diego, CA) and incubated the assay plates at room temperature for 30min. The luminescence signal was quantified using a ViewLux plate reader (Perkin Elmer, Shelton, CT).
(In qHTS, concentration-response curves come from the screen itself.)
Turning to `Nc1nc(N)nc(NC2CC2)n1`, the outcome was inactive.
On to `FC(F)(F)c1ccc(Cl)cc1`, for which the molecule was called inactive.
Regarding `C=C(C)C(=O)OCC(CC)CCCC` (stereo not given), the outcome was inactive.
Next, `OC[C@@H](O)[C@H]1O[C@@H]2O[C@H](C(Cl)(Cl)Cl)O[C@@H]2[C@H]1O`: “inactive”.
Next, `Cc1cccc(C)c1N`: “inactive”.
For the molecule `Sc1ccccc1`, the molecule was classed as inactive.
For `Oc1c(Br)cc(Br)cc1Br`, the call was inactive.
Next, `N#Cc1cccc(C#N)c1`: “inactive”; `CC12CC1(C)C(=O)N(c1cc(Cl)cc(Cl)c1)C2=O` (stereo not given): “inactive”.
With `CNCC(O)c1ccc(O)cc1` (stereo not given), the molecule was classed as inactive.
As for `Cc1cccc(N)c1`, the outcome was inactive.
To `Cc1ccc(N=C=O)cc1N=C=O` belongs “inactive”; to `Nc1ccc(N)cc1`, “inactive”; to `CNC(=O)O/N=C/C(C)(C)SC`, “inactive”.
For `O=[N+]([O-])c1cc([As](=O)(O)O)ccc1O`, the call was inactive.
To `O=C(O)c1cc(Oc2ccc(C(F)(F)F)cc2Cl)ccc1[N+](=O)[O-]` belongs “inactive”.
`O=C(O)C1C(C(=O)O)C2(Cl)C(Cl)=C(Cl)C1(Cl)C2(Cl)Cl` (stereo not given): the molecule was classed as inactive.
For the molecule `N#Cc1ccccn1`, the molecule was called inactive.
On to `C=CC#N`, for which the result was inactive.
On to `O=[N+]([O-])c1ccc(Cl)c(Cl)c1`, for which the molecule was classed as inactive.
Turning to `Cc1ccc(O)c(C)c1`, the result was inactive.
To `O=C(O)CCCc1ccc(N(CCCl)CCCl)cc1` belongs “inactive”.
For the molecule `CN(C)CCC#N`, the outcome was inactive.
Turning to `CCOP(=S)(OCC)Oc1ccc([N+](=O)[O-])cc1`, the outcome was inactive.
In the case of `COP(=S)(OC)SCN1C(=O)c2ccccc2C1=O`, the call was inactive.
Regarding `C=CC(=O)OCC(CC)CCCC` (stereo not given), the result was inactive.
As to `Nc1ccc([As](=O)(O)O)cc1`, the call was inactive.
Next, `CNc1cnn(-c2cccc(C(F)(F)F)c2)c(=O)c1Cl`: “inactive”.
`CCCOC(=O)c1ccccc1C(=O)OCCC`: the call was inactive.
Take `CCCCCCCCCCCCCCCCCC(=O)O`: the result was inactive.
Regarding `Clc1cnc(Oc2ccc(Oc3ncc(Cl)cc3Cl)cc2)c(Cl)c1`, the result was inactive.
Turning to `Cc1ccc(N)cc1`, the result was inactive.
Turning to `CCOc1ccc(N)cc1`, the call was inactive.
In the case of `CC(=O)/C=C/c1ccccc1`, the result was inactive.
Next, `COC(C)(C)CCCC(C)C/C=C/C(C)=C/C(=O)OC(C)C` (stereo not given): “inactive”; `Cc1cccc(N)c1C`: “inactive”.
To `O=[N+]([O-])c1ccc(Cl)cc1` belongs “inactive”.
With `COC(=O)Nc1cccc(OC(=O)Nc2cccc(C)c2)c1`, the call was inactive.
To `C/C=C/c1ccc2c(c1)OCO2` belongs “inactive”; to `CCOC(=O)CC(SP(=O)(OC)OC)C(=O)OCC` (stereo not given), “inactive”.

The values above are taken from PubChem BioAssay (Tox21).
